PubChem BioAssay (EPA / NIEHS)
The source made the active and inactive calls. How the source made its calls: active means hit-call score of the fitted dose curve at least 0.9, where 1 is the maximum; inactive means score below 0.9.

Experiments:
[1] = ATG_E_Box_CIS: Attagene CIS-FACTORIAL HepG2 Assay for human Enhancer Box (E-box) (AID 2282936); settings: HepG2 E-box cis-reporter transcription, actives raise or lower the signal
Outline: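 HepG2 cells transiently transfected with multiplexed cis-element reporter units, dosed 24 h; reporter mRNA quantified by RT-PCR, 6-FAM labelling, HpaI digestion and capillary electrophoresis. E-box (USF1) signal fitted bidirectionally vs DMSO.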

[2] = ATG_EGR_CIS: Attagene CIS-FACTORIAL HepG2 Assay for human Early Growth Response 1 (EGR1) (AID 2282938); settings: HepG2 Attagene CIS-FACTORIAL EGR reporter mRNA; actives raise or lower the signal
Outline: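 Activity is taken as induction or loss of reporter mRNA versus DMSO, fitted bidirectionally. Transcripts from cis-regulated reporter units in transiently transfected HepG2 were measured after 24 h by RT-PCR with capillary electrophoresis.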

[3] = ATG_M_19_CIS: Attagene CIS-FACTORIAL HepG2 Assay for M19 Transcription Factor (Internal Marker) (AID 2282939); settings: HepG2 Attagene CIS-FACTORIAL M19 internal marker reporter; actives raise or lower the signal
Outline: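 HepG2, MRTU transient transfection, 24 h dosing. Total RNA → RT-PCR → 6-FAM primer extension → HpaI digest → CE fluorescence. Bidirectional curve fit, DMSO negative control.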

[4] = ATG_Ets_CIS: Attagene CIS-FACTORIAL HepG2 Assay for human Erythroblast Transformation Specific (ETS) (AID 2282941); settings: HepG2 ETS cis-reporter transcription, actives raise or lower the signal
Outline: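 After transient cis-reporter transfection, HepG2 cells receive test chemical for 24 h. Reporter mRNA levels, measured by RT-PCR and capillary electrophoresis fluorescence, are analysed bidirectionally relative to the DMSO baseline.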

[5] = target: Hepatocyte nuclear factor 3-beta (Homo sapiens) (UniProt Q9Y261); test: ATG_FoxA2_CIS: Attagene CIS-FACTORIAL HepG2 Assay for human Forkhead box A2 (FOXA2) (AID 2282942); settings: HepG2 cis-reporter transcription factor activity, 24 h; actives raise or lower the signal
Hepatocyte nuclear factor 3-beta (Homo sapiens), sequence (Q9Y261 whole entry, looked up): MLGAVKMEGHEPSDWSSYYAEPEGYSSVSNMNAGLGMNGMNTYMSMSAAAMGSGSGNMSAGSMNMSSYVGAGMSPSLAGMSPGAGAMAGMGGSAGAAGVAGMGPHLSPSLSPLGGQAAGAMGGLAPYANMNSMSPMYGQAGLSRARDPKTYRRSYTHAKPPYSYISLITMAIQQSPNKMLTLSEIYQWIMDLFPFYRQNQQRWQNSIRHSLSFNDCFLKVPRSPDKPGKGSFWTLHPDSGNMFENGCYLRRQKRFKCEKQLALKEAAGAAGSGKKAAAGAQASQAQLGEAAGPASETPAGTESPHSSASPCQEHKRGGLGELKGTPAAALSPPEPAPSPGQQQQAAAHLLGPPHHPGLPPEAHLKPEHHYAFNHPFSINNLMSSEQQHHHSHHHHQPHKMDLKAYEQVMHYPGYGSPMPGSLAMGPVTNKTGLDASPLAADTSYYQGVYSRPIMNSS
Outline: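 Reporter transcript induction is measured by fluorescence after capillary electrophoresis of RT-PCR products from HepG2 cells exposed 24 h. Cis-regulated reporter units report endogenous factor activity; curves fitted both directions against DMSO.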

[6] = ATG_GATA_CIS: Attagene CIS-FACTORIAL HepG2 Assay for human GATA Binding Protein (AID 2282944); settings: HepG2 GATA cis-element reporter, Attagene multiplex mRNA; actives raise or lower the signal
Outline: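 Cells: HepG2, transiently transfected with cis-regulated reporter transcription units. Exposure: 24 h. Detection: RT-PCR plus capillary electrophoresis of FAM-labeled fragments. Analysis: bidirectional, DMSO as baseline.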

[7] = ATG_GLI_CIS: Attagene CIS-FACTORIAL HepG2 Assay for human Zinc Finger Protein GLI1 (AID 2282945); settings: HepG2, Attagene cis-factorial reporter mRNA, GLI element; actives raise or lower the signal
Outline: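 Transiently transfected HepG2 cells report endogenous transcription factor activity via cis-element-driven reporter units. After 24 h compound exposure, reporter mRNA was measured by RT-PCR with capillary electrophoresis; bidirectional fitting against DMSO baseline.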

[8] = target: Bile acid receptor (Homo sapiens) (UniProt Q96RI1); test: ATG_IR1_CIS: Attagene CIS-FACTORIAL HepG2 Assay for human Nuclear Receptor Subfamily 1 Group H Member 4 (NR1H4), IR1 submotif (AID 2282946); settings: IR1 reporter transcription, actives raise or lower the signal
Bile acid receptor (Homo sapiens), sequence (Q96RI1 whole entry, looked up): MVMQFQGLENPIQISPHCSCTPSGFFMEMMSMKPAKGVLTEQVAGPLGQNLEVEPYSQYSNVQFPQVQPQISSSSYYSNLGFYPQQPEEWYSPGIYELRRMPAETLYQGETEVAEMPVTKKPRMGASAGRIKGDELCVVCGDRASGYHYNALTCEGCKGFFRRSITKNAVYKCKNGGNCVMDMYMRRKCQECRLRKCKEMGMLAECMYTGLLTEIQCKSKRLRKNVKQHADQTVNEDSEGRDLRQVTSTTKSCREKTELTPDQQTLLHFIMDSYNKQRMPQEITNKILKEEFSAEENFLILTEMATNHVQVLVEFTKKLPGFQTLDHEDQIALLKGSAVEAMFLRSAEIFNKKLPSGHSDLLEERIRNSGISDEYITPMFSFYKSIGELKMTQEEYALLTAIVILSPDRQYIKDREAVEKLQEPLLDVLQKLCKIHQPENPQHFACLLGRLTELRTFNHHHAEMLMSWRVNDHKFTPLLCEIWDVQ
Outline: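 HepG2 cells transiently transfected with multiple cis-promoter-driven reporter units to measure endogenous transcription factor activity; 24 h exposure. Reporter mRNA read by RT-PCR, FAM labelling, HpaI digestion and capillary electrophoresis. Bidirectional fit versus DMSO.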

[9] = ATG_ISRE_CIS: Attagene CIS-FACTORIAL HepG2 Assay for human Interferon Regulatory Factor 1 (IRF1) binding to an Interferon-Stimulated Response Element (ISRE) (AID 2282948); settings: HepG2 ISRE cis-reporter (Attagene), mRNA transcription readout; actives raise or lower the signal
Outline: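 Quantitation relies on labelled RT-PCR fragments separated by capillary electrophoresis. Human HepG2 cells bearing cis-promoter reporter constructs were treated 24 h; DMSO served as baseline for bidirectional fitting.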

[10] = ATG_M_32_CIS: Attagene CIS-FACTORIAL HepG2 Assay for M32 Transcription Factor (Internal Marker) (AID 2282949); settings: HepG2 Attagene cis-factorial M32 reporter, mRNA; actives raise or lower the signal;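 further: background control marker of the multiplexed CIS panel rather than a real target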
Outline: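 HepG2 cells transiently transfected with multiplexed cis-regulated reporter units, dosed 24 h. Reporter mRNA quantified by RT-PCR, 6-FAM labelling, HpaI digestion and capillary electrophoresis; bidirectional fit vs DMSO.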

[11] = ATG_M_06_CIS: Attagene CIS-FACTORIAL HepG2 Assay for M06 Transcription Factor (Internal Marker) (AID 2282950); settings: HepG2 Attagene CIS-FACTORIAL M06 internal marker reporter; actives raise or lower the signal
Outline: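 Measured 24 h post-dosing in transiently transfected HepG2 cells, this internal-marker endpoint reports reporter mRNA via RT-PCR with fluorescent primer extension and capillary electrophoresis. DMSO served as negative control and baseline for bidirectional fitting.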

[12] = target: Hypoxia-inducible factor 1-alpha (Homo sapiens) (UniProt Q16665); test: ATG_HIF1a_CIS: Attagene CIS-FACTORIAL HepG2 Assay for human Hypoxia Inducible Factor 1 (HIF1A) (AID 2282951); settings: HepG2 Attagene cis-factorial HIF1a reporter transcription; actives raise or lower the signal
Hypoxia-inducible factor 1-alpha (Homo sapiens), sequence (Q16665 whole entry, looked up): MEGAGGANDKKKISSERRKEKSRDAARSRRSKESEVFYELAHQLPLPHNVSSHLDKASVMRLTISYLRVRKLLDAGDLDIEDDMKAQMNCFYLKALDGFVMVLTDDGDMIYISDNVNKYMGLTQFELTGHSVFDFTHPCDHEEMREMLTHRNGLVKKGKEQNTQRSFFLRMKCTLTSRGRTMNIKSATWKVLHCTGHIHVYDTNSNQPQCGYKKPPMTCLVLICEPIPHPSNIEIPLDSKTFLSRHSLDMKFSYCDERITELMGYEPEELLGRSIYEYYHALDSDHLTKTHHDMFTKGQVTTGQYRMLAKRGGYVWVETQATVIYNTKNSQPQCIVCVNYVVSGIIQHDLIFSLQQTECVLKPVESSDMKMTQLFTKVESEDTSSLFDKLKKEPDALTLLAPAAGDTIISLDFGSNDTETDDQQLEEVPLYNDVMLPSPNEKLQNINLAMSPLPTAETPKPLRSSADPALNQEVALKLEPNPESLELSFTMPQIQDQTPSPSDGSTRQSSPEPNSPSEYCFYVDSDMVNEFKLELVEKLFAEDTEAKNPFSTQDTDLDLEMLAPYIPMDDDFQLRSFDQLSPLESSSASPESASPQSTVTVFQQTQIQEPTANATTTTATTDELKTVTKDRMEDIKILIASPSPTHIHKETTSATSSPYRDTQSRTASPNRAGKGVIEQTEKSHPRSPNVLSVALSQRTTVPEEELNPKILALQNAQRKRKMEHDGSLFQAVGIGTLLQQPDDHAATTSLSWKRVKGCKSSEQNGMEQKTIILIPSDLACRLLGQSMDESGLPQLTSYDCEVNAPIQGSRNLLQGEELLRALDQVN
Outline: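 Fluorescence intensity of capillary-separated, 6-FAM-labelled reporter amplicons gives mRNA induction in HepG2 cells carrying transfected cis-promoter reporter units; cells exposed 24 h, responses fitted up or down from DMSO.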

[13] = target: Hepatocyte nuclear factor 6 (Homo sapiens) (UniProt Q9UBC0); test: ATG_HNF6_CIS: Attagene CIS-FACTORIAL HepG2 Assay for human Hepatocyte Nuclear Factor 6 (HNF6) (AID 2282952); settings: HepG2 Attagene cis-factorial HNF6 reporter transcription; actives raise or lower the signal
Hepatocyte nuclear factor 6 (Homo sapiens), sequence (Q9UBC0 whole entry, looked up): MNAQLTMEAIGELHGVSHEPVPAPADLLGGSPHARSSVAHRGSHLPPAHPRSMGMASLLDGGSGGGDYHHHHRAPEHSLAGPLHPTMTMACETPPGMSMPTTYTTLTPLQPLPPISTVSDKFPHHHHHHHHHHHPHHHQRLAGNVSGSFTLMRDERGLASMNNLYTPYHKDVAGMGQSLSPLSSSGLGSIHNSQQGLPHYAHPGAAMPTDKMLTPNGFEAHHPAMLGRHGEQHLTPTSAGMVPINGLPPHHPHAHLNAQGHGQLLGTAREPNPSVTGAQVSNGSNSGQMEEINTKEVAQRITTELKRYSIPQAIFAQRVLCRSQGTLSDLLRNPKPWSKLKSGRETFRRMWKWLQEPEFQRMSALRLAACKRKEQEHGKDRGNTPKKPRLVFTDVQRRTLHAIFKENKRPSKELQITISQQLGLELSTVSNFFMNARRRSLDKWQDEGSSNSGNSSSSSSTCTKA
Outline: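 Transiently transfected HepG2 cells expressing cis-regulated reporter transcription units were exposed to chemical for 24 h in a 24-well format. Reporter transcript abundance was determined by fluorescence capillary electrophoresis.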

[14] = ATG_MRE_CIS: Attagene CIS-FACTORIAL HepG2 Assay for human Metal Responsive Element (MRE) (AID 2282954); settings: HepG2 MRE cis-reporter transcription, Attagene multiplex; actives raise or lower the signal
Outline: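 HepG2 cells transiently transfected with cis-element-driven reporter units; mRNA measured 24 h after dosing. Reporter transcripts quantified by RT-PCR, FAM labelling, HpaI digestion and capillary electrophoresis; bidirectional fit versus DMSO.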

[15] = ATG_PBREM_CIS: Attagene CIS-FACTORIAL HepG2 Assay for human Phenobarbital-responsive Enhancer Module (PBREM) (AID 2282955); settings: HepG2 PBREM cis-reporter, Attagene multiplexed transcription; actives raise or lower the signal
Outline: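 Cells were transfected with cis-element reporter units and treated for 24 h, after which RNA was extracted and reporter transcripts measured by RT-PCR and capillary electrophoresis.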

[16] = target: Heat shock factor protein 1 (Homo sapiens) (UniProt Q00613); test: ATG_HSE_CIS: Attagene CIS-FACTORIAL HepG2 Assay for human Heat Shock Transcription Factor 1 (HSE) (AID 2282953); settings: HepG2 HSE cis-reporter, Attagene RNA transcription; actives raise or lower the signal
Heat shock factor protein 1 (Homo sapiens), sequence (Q00613 whole entry, looked up): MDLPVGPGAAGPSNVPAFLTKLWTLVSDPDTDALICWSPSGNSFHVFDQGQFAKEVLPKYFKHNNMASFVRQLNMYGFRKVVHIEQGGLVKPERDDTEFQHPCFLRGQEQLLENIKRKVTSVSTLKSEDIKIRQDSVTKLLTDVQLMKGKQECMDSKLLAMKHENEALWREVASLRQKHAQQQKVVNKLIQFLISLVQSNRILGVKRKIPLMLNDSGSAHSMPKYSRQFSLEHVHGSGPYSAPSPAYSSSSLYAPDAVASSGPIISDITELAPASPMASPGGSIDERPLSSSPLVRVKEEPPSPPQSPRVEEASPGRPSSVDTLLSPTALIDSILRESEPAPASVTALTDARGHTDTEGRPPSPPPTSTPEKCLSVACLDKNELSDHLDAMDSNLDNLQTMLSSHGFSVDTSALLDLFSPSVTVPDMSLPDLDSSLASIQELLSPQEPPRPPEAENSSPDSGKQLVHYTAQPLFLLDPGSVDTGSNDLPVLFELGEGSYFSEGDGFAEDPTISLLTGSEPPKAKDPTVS
Outline: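 Reporter mRNA induction in HepG2 is measured 24 h after dosing, using transiently transfected multiplexed cis-regulated reporter units. Signal comes from capillary electrophoresis of labelled RT-PCR products, with DMSO as negative control.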

[17] = ATG_FoxO_CIS: Attagene CIS-FACTORIAL HepG2 Assay for human Forkhead box O (FoxO) (AID 2282943); settings: HepG2 Attagene cis-reporter, FoxO element, mRNA; actives raise or lower the signal
Outline: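 HepG2 cells transiently transfected with cis-element-driven reporter units report endogenous FoxO activity. After 24 h chemical exposure, reporter mRNA quantified by RT-PCR, fluorescent labeling, HpaI digestion and capillary electrophoresis; bidirectional fit versus DMSO.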

[18] = ATG_GRE_CIS: Attagene CIS-FACTORIAL HepG2 Assay for human Glucocorticoid Response Elements (GRE) (AID 2282947); settings: HepG2 GRE cis-reporter, Attagene multiplex mRNA; actives raise or lower the signal
Outline: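 Transiently transfected HepG2 cells carrying GRE cis-reporter units (endogenous TF activity) dosed 24 h; reporter mRNA quantified by RT-PCR, 6-FAM labelling, HpaI digestion and capillary electrophoresis. Bidirectional fit versus DMSO baseline.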

[19] = ATG_ERE_CIS: Attagene CIS-FACTORIAL HepG2 Assay for Estrogen Response Element (ERE) (AID 2282940); settings: HepG2 ERE cis-reporter, Attagene RNA transcript; actives raise or lower the signal
Outline: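 After a 24 h chemical treatment, RNA from reporter-transfected HepG2 cells is reverse-transcribed, PCR-amplified and fluorescently labelled. Fragments separated by capillary electrophoresis give reporter signal; DMSO serves as negative control.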

Measured: AC50

CCCCOC(=O)c1ccccc1C(=O)O
active: [5] 81.4 µM
not listed: [16] | [17] | [18] | [19]
inactive: all other assays above

C#CCC1=C(C)C(OC(=O)C2C(C=C(C)C)C2(C)C)CC1=O (stereo not given)
active: [1] 78.6 µM | [2] 50 µM | [6] 77.1 µM | [7] 73.2 µM | [9] 71.2 µM | [12] 50 µM | [13] 50 µM | [16] 74.8 µM | [14] 72.2 µM | [15] 4.27 µM
inactive: [3] | [4] | [5] | [8] | [11]

C#CC(C)(C)NC(=O)c1cc(Cl)cc(Cl)c1
active: [14] 50 µM | [15] 50 µM
not listed: [4] | [8] | [10] | [19]
inactive: all other assays above

COP(=O)(NC(C)=O)SC (stereo not given)
not listed: [8] | [10] | [17] | [19]
inactive: all other assays above

FC(F)C(F)(F)OCC(Cn1cncn1)c1ccc(Cl)cc1Cl (stereo not given)
active: [2] 50 µM | [5] 50 µM | [12] 75.4 µM | [14] 69.3 µM
not listed: [4] | [15] | [16] | [19]
inactive: all other assays above

Nc1c(Cl)cc([N+](=O)[O-])cc1Cl
active: [19] 28.2 µM | [5] 76.1 µM | [18] 86.3 µM | [14] 64.6 µM
not listed: [4] | [10] | [17]
inactive: all other assays above

CC1=NNC(=O)N(/N=C/c2cccnc2)C1
not listed: [4] | [8] | [10] | [15] | [17] | [18] | [19]
inactive: all other assays above

CCOP(=S)(Oc1cnc(C(C)(C)C)nc1)OC(C)C (stereo not given)
active: [1] 27 µM | [2] 19.3 µM | [7] 50 µM | [14] 65.3 µM | [15] 21.2 µM
not listed: [8] | [16] | [17] | [19]
inactive: all other assays above

CCOP(=O)(OCC)Oc1cc(C)nc(C(C)C)n1
not listed: [10] | [15] | [19]
inactive: all other assays above

CC(C)N(C(=O)SCC(Cl)=C(Cl)Cl)C(C)C
active: [8] 19.9 µM | [14] 29.1 µM
not listed: [10] | [17] | [19]
inactive: all other assays above

COP(=O)(OC)C(O)C(Cl)(Cl)Cl (stereo not given)
active: [2] 67.3 µM | [14] 31.5 µM
not listed: [4] | [10] | [12] | [16] | [19]
inactive: all other assays above

O=c1ccc(=O)[nH][nH]1
not listed: [4] | [15] | [16] | [17] | [18] | [19]
inactive: all other assays above

Cc1nn(-c2cc(NS(C)(=O)=O)c(Cl)cc2Cl)c(=O)n1C(F)F
not listed: [4] | [8] | [15] | [16] | [18] | [19]
inactive: all other assays above

CCOC(=O)COc1cc(-c2nn(C)c(OC(F)F)c2Cl)c(F)cc1Cl
not listed: [8] | [16] | [17] | [19]
inactive: all other assays above

CC(COc1ccc(Oc2ccccc2)cc1)Oc1ccccn1 (stereo not given)
active: [2] 13.2 µM | [15] 13.8 µM
not listed: [4] | [10] | [16] | [18] | [19]
inactive: all other assays above

CCC(=O)Nc1ccc(Cl)c(Cl)c1
not listed: [8] | [10] | [16] | [17] | [18] | [19]
inactive: all other assays above

CN1COCN(Cc2cnc(Cl)s2)C1=N[N+](=O)[O-]
not listed: [4] | [15] | [17] | [19]
inactive: all other assays above

COP(=O)(OC)OC(Br)C(Cl)(Cl)Br (stereo not given)
not listed: [4] | [16]
inactive: all other assays above

CON=C(C(=O)OC)c1ccccc1CON=C(C)c1cccc(C(F)(F)F)c1
active: [1] 12.5 µM | [9] 12.6 µM | [16] 24.1 µM | [14] 68.9 µM
not listed: [4] | [8] | [18] | [19]
inactive: all other assays above

CCC(CC)Nc1c([N+](=O)[O-])cc(C)c(C)c1[N+](=O)[O-]
active: [8] 50 µM | [9] 50 µM | [14] 28.9 µM
not listed: [16] | [17] | [19]
inactive: all other assays above

CC(C)=CC1C(C(=O)OCN2C(=O)C3=C(CCCC3)C2=O)C1(C)C (stereo not given)
inactive: [1] | [3] | [5] | [6] | [7] | [18] | [9] | [11] | [13]
active: [2] 62.1 µM | [12] 50 µM | [14] 64.6 µM

S=C1NCCN1
not listed: [8] | [15] | [16] | [17] | [18] | [19]
inactive: all other assays above
